About 1,700 (0.5%) of roughly 340,000 compounds were called active. Inconclusive results (about 2%) are left out. Many of the other results were omitted from the sample, so actives are more common in it than they were. Values without a mark were called inactive. Cut-off read from the data, not from the text of the source: active = activity change below about -65%; inconclusive = mostly about -30% to -63%; inactive = weaker than that.
System: CtBP / adenovirus E1A interaction (AlphaScreen)
Test: qHTS Assay for Inhibitors of the CtBP/E1A Interaction
Details: AlphaScreen GST-E1A/His-CtBP binding, 1536-well; active compounds read low
Method in brief: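 Steps: dispense buffer (Tris pH 8.0, NaCl 300 mM, TCEP 1 mM, BSA, Tween 20); add 5X protein mix (GST-E1A, His-CtBP, 125 nM each); pin 23 nL compound; 2 h at 37 °C, dark; add 5X beads (50 ug/mL); 1 h; read.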
% is set by controls: 0 for no effect and ±100 for the full control effect.

| SMILES | activity change |
| --- | --- |
| O=C(OCC(=O)N1CCCC1)c1ccc(Cl)nc1 | 2.13% |
| COc1cc(/C=N/NC(=O)CNC(=O)c2ccncc2)ccc1OC(C)=O | -2.8% |
| Cc1ccc(NC(=O)C2CC(=O)N(c3ccc4c(c3)OCCO4)C2)cc1S(=O)(=O)N1CCCCCC1 (configuration not stated) | -5.1% |
| O=C1CC[C@@H](C(=O)N2CSC[C@@H]2C(=O)Nc2ccc(C(F)(F)F)cc2)N1 | 2.94% |
| Fc1cccc(Cc2c(-c3ccc(Cl)cc3)nc3ccc(Cl)cn23)c1 | 0% |
| CC1(C)OC(=O)C2=C(C[C@@H](C3CC3)O[C@H]2CCc2cccc(Cl)c2)O1 | 11.1% |
| COc1ccc([C@H]2CC(=O)C[C@@H](CCn3cc(CC4CCCC4)nn3)O2)cc1 | -3.9% |
| Cc1cc(NC(=O)CSc2nnc(-c3ccc(Cl)s3)o2)no1 | -93.2% (active) |
| CCCCCc1c(-c2cccc(Br)c2)ncn1CCc1ccccc1OC | -0.685% |
| CC(=O)Nc1cccc(-c2ccnc3c2CC(C)(C(=O)NCc2ccccc2)O3)c1 (configuration not stated) | 0.959% |
| Cc1ccc(/C=N/NC(=O)CSc2nc3ccccc3o2)cc1 | -93.4% (active) |
| O=C(Cn1ncc2c3ccccc3n(Cc3ccccc3)c2c1=O)NCc1ccccn1 | -0.706% |
| CC(C)(C)OC(=O)NCCCCCNC(=O)c1nc[nH]c1C(=O)NCc1ccccc1 | 4.97% |
| Cc1cccc(-n2cnc(C(=O)Nc3cccnc3)c2)n1 | 3.1% |
| O=C(COC(=O)c1ccccn1)NNC(=O)c1ccc(Br)cc1 | -15.7% |
| Oc1ccc2ccccc2c1N=Nc1nccs1 | -93.9% (active) |
| COc1ccc(CN2CCC(C)(Oc3cccc(F)c3)C2)c2ccccc12 (configuration not stated) | -13.7% |
| COCCCNC(=O)c1cccc2c(-c3ccc(O)c(OC)c3)coc12 | -18.4% |
| CCCCNC(=O)CSc1nc2n[nH]c(C)c2c(=N)n1-c1cccc(Cl)c1C | -0.913% |
| COc1ccc(CC(N)c2csc(NC(=O)Nc3ccc(C(C)C)cc3)n2)cc1 (configuration not stated) | -13.2% |
| O=C(/C=C/c1ccccc1)Oc1coc(CSc2ncccn2)cc1=O | -92.2% (active) |
| CC(C)c1cc(CN2CCOCC2)cc(C(C)C)c1O | 4.14% |
| CCOc1cccc(/C=N/NC(=S)NCCN2CCOCC2)c1O | -80.7% (active) |
| COc1ccc2cc1Oc1ccc(cc1)C[C@H]1c3cc(c(OC)cc3CCN1C)Oc1c(O)c(OC)cc3c1[C@H](C2)N(C)CC3 | -4.43% |

| SMILES | activity change |
| --- | --- |
| Cc1ccc(C(=O)NC(=S)NCCN2CCOCC2)cc1 | -5.38% |
| CC(C)Oc1ccc(CN2CCC2(C)C(=O)NCc2ccc(C(F)(F)F)cc2)cc1 (configuration not stated) | 0.872% |
| Cc1ccccc1OCCC(=O)Nc1c(C)n(C)n(-c2ccccc2)c1=O | -0.0402% |
| Cc1cc(C(=O)N/N=C/c2ccccn2)c2ccccc2n1 | -14.7% |
| Cc1cc([N+](=O)[O-])ccc1NC1CCCC1 | -0.0944% |
| CCCCN(C=O)c1c(CC)nc2c(OCCC3CCCCC3)cccn12 | -11% |
| CCCCOCCCNC(=O)C[C@@H]1C[C@@]2(C(=O)OC)CCCCC=C2N(CCC2=CCCCC2)C1=O | -1.56% |
| COc1ccc(C(=O)N2CCCCC2c2cc(C(=O)Nc3ccc(F)c(Cl)c3)no2)cc1 (configuration not stated) | -5.81% |
| Cc1ccc(S(=O)(=O)N2CCCCC2)cc1NC(=O)CCNC(=O)c1ccccc1Cl | 2% |
| O=S(=O)(c1cccc(C(F)(F)F)c1)N1c2ccccc2-n2cccc2C1c1cccnc1 (configuration not stated) | 1.4% |
| CCc1nc2c(OCc3ccc(Cl)cc3Cl)cccn2c1N(C)C(=O)C(C)C | -14.5% |
| COc1cccc(-c2cc3nc(NCCOc4ccccc4Cl)n(C)c(=O)c3s2)c1 | 3.25% |
| CN(C)C(CNC(=O)c1cc(Br)c(Br)s1)c1ccco1 (configuration not stated) | 0.728% |
| Cc1cccc(C)c1Cn1c(C)c(C(=O)NCc2cccc(Cl)c2)sc1=O | -20% |
| COc1cccc(NC(=S)NCc2ccccn2)c1 | -9.96% |
| O=C(N/N=C/c1cc([N+](=O)[O-])ccc1O)/C(=C\c1cccs1)NC(=O)c1ccccc1 | -94.1% (active) |
| COc1cccc(-n2c(SCC(=O)NC3CCCCC3)nc3n[nH]c(C)c3c2=N)c1 | -66.5% (active) |
| Cc1ccc(OCCOCCOc2ccc(Br)cc2/C=N\NC(=O)c2ccncc2)cc1 | -10.2% |
| CC(C)Sc1ncnc2c1cnn2-c1ccccc1 | 0.575% |
| O=C(NCCc1ccco1)c1nn(Cc2ccccc2)c(=O)c2ccccc12 | -2.1% |
| O=C(NCCCc1ccccc1)C(=O)NCC1OCCN1S(=O)(=O)c1ccccc1 (configuration not stated) | 22.6% |
| Cc1c(Cl)c([N+](=O)[O-])nn1Cc1ccc(C(=O)N/N=C\c2cc(Cl)ccc2O)o1 | -70.3% (active) |
| Cc1cc(F)ccc1S(=O)(=O)N1CCCOC1CNC(=O)C(=O)NCCC1=CCCCC1 (configuration not stated) | 22.2% |
| COC(=O)c1ccccc1N=NNc1ccc([N+](=O)[O-])cc1 | -2.76% |

| SMILES | activity change |
| --- | --- |
| Cc1cc(O)ccc1-c1cc(C(=O)NCc2cc(C(F)(F)F)cc(C(F)(F)F)c2)[nH]n1 | 0.488% |
| OC(c1ccccc1)c1nc(/C=C/c2ccc(C(F)(F)F)cc2)cs1 (configuration not stated) | 7.85% |
| CSCCC(NC(=O)c1ccco1)C(=O)Nc1cc(C)ccn1 (configuration not stated) | 0.873% |
| CC(NC(=O)c1ccco1)C(=O)Nc1nc(-c2ccccn2)cs1 (configuration not stated) | -88.4% (active) |
| CSCCC(c1nnnn1Cc1ccccc1)N1CCN(C/C=C/c2ccccc2)CC1 (configuration not stated) | -18.4% |
| CN(C(=O)CN1CCN(c2cc(-c3ccc(OCc4ccccc4)cc3)ncn2)CC1)c1ccccc1 | 0.325% |
| COC(=O)c1ccc(NCC(=O)c2ccccc2)cc1 | 6.11% |
| O=Nc1c(O)cc(O)c2ccccc12 | -6.15% |
| CCOc1cc2ccccc2cc1C(=O)Nc1ccccn1 | -7.02% |
| C/C(=N\NC(=O)c1ccoc1C)c1ccccc1O | -25.9% |
| CCCNC(=O)C1(C)CCN(Cc2csc(-c3ccc(Cl)cc3)n2)C1 (configuration not stated) | -2.56% |
| O=C1c2ccccc2C(=O)c2c1cccc2N1CCN(CCO)CC1 | -25.7% |
| COc1ccc(Cc2nnc(SC)[nH]c2=O)cc1 | 0.0747% |
| COc1cccc(NC(=O)CN(C)C(=O)c2cc(Cl)nc3ccccc23)c1 | -3.92% |
| NC(c1csc(NC(=O)Nc2cccc(C(F)(F)F)c2)n1)C1CCCCC1 (configuration not stated) | -2.68% |
| O=C(NCCN1C(=O)C2C3C=CC(C3)C2C1=O)Nc1ccccn1 (configuration not stated) | -15.4% |
| CCCCC(=O)NC(c1ccc(OC)c(OC)c1)c1ccc2cccnc2c1O (configuration not stated) | -94.2% (active) |
| Cc1cccc(-n2cnc(C(=O)NNC(=S)Nc3ccccc3)c2)n1 | -91.7% (active) |
| Cc1[nH]c2ccccc2c1C(=O)c1cc([C@H](NC(=O)OC(C)(C)C)C(C)C)sc1N | -23.1% |
| Cc1ccccc1S(=O)(=O)NC(=O)C1(C)CCN1C(=O)C1(c2ccc(Cl)cc2)CC1 (configuration not stated) | 9.59% |
| CNC(=O)C1CN(C(=O)c2cccc(S(=O)(=O)N3CCc4ccccc43)c2)c2ccccc2O1 (configuration not stated) | -7.74% |
| CCOC(=O)N1CCN(C(c2cccnc2)c2ccc3cccnc3c2O)CC1 (configuration not stated) | -91.9% (active) |
| CCOc1cccc(/C=N/N2C(=O)CSC2=S)c1O | -92.9% (active) |
| CCOc1ccc(C(CC(=O)O)NC(=O)Cc2ccccc2)cc1OC (configuration not stated) | -13.3% |
